# Experimental data as given in publication PMC7862700, “An all-to-all approach to the identification of sequence-specific readers for epigenetic DNA modifications on cytosine”.
# Assays:
# Test in all cases: DAPPL (digital affinity profiling via proximity ligation, sequencing); 10 mM Tris-HCl pH 7.5, 50 mM NaCl, 1 mM DTT, 4% glycerol, room temperature, 30 min; GST-TFs on glutathione beads, 16-mer random dsDNA library, 0.1% formaldehyde crosslink after washing; high values mean tight binding
# [1] = biological target: T1, FLI1 (Homo sapiens, UniProt Q01543 1-452); details: protein: recombinant; tags: N-terminal GST; dsDNA, one strand shown
# T1 sequence: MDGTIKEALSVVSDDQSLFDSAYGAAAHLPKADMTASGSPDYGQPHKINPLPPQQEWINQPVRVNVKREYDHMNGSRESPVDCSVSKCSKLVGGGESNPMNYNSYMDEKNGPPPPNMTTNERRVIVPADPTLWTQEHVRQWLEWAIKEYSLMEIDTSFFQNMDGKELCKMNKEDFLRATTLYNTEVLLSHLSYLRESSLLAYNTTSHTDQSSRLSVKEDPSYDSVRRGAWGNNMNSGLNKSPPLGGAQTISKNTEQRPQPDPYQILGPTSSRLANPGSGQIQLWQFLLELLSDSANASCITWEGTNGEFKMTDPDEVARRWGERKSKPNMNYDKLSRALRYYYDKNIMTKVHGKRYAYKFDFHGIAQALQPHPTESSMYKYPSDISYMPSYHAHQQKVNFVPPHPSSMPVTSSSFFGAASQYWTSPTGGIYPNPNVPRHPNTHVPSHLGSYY
# Summary of the method: (§1)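 Beads coated with glutathione captured GST-fused human transcription factors that had been expressed in yeast, and the factors were then given DNA barcodes and pooled with a tag-only sample. The pools were incubated with 200 nmole of a random double-stranded 16-mer DNA library in Tris/NaCl/DTT/glycerol buffer for 30 min at room temperature, washed, crosslinked with 0.1% formaldehyde and proximity-ligated with BsaI/T4 ligase at 37 °C for 1 h. PCR amplification and Illumina NextSeq500 sequencing came last. Binding signal is each hexamer's read frequency for a factor divided by its frequency for the tag-only sample.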
# [2] = biological target: T2, ELK1 (Homo sapiens, UniProt P19419 1-428); details: protein: recombinant; tags: N-terminal GST; dsDNA, one strand shown
# T2 sequence: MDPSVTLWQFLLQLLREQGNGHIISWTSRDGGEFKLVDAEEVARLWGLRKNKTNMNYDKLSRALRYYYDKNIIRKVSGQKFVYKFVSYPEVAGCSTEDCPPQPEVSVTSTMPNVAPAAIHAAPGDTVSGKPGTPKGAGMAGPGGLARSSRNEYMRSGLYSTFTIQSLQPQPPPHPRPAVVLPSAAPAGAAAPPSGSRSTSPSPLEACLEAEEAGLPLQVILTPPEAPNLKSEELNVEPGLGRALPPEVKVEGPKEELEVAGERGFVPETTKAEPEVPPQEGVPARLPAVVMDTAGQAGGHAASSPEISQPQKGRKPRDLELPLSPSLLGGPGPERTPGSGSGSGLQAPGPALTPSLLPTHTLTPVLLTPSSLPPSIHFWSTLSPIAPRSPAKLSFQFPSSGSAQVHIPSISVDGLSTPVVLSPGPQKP
# Summary of the method: as §1
# [3] = biological target: T3, GABPA (Homo sapiens, UniProt Q06546 1-454); details: protein: recombinant; tags: N-terminal GST; dsDNA, one strand shown
# T3 sequence: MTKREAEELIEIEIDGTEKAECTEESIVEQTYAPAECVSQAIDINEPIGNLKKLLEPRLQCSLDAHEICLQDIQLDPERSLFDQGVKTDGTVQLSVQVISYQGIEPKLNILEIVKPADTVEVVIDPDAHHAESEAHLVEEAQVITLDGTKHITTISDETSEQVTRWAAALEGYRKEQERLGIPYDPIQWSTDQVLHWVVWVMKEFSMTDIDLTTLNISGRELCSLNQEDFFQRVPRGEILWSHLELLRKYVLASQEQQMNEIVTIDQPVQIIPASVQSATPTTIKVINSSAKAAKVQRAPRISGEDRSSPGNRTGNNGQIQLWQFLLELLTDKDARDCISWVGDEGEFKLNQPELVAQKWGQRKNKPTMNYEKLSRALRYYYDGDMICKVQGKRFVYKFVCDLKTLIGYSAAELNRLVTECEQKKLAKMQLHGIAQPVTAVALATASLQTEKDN
# Summary of the method: as §1
# [4] = biological target: T4, ERG (Homo sapiens, UniProt P11308 1-479); details: protein: recombinant; tags: N-terminal GST; dsDNA, one strand shown
# T4 sequence: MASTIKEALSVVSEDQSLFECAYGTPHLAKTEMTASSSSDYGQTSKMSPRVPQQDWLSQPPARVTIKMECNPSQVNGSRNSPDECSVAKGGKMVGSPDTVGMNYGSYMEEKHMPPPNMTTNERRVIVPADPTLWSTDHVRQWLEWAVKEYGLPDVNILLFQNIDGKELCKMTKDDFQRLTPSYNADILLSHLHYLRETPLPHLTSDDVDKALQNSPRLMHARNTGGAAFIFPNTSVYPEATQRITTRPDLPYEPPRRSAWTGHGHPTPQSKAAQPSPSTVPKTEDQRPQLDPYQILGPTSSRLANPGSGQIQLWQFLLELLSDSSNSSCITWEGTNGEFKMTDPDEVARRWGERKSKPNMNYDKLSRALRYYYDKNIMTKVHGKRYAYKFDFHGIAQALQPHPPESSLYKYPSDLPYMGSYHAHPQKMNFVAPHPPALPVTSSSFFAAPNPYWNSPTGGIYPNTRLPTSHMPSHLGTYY
# Summary of the method: as §1
# [5] = biological target: ELF1 (Homo sapiens, UniProt P32519 1-619); details: protein: recombinant; tags: N-terminal GST; dsDNA, one strand shown
# Summary of the method: as §1
# [6] = biological target: T5, EHF (Homo sapiens, UniProt Q9NZC4 1-300); details: protein: recombinant; tags: N-terminal GST; dsDNA, one strand shown
# T5 sequence: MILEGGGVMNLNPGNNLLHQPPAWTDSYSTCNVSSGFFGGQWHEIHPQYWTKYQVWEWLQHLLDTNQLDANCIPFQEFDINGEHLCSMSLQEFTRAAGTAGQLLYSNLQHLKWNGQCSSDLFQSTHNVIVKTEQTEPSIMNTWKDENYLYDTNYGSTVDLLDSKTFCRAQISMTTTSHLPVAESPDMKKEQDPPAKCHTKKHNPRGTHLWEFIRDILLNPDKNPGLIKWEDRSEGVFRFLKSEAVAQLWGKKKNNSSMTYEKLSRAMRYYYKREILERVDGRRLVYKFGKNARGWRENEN
# Summary of the method: as §1
# [7] = biological target: SPI1 (Homo sapiens, UniProt P17947 1-270); details: protein: recombinant; tags: N-terminal GST; dsDNA, one strand shown
# Summary of the method: as §1
# [8] = biological target: SPIB (Homo sapiens, UniProt Q01892 1-262); details: protein: recombinant; tags: N-terminal GST; dsDNA, one strand shown
# Summary of the method: as §1
# [9] = biological target: T6, ELK3 (Homo sapiens, UniProt P41970 1-407); details: protein: recombinant; tags: N-terminal GST; dsDNA, one strand shown
# T6 sequence: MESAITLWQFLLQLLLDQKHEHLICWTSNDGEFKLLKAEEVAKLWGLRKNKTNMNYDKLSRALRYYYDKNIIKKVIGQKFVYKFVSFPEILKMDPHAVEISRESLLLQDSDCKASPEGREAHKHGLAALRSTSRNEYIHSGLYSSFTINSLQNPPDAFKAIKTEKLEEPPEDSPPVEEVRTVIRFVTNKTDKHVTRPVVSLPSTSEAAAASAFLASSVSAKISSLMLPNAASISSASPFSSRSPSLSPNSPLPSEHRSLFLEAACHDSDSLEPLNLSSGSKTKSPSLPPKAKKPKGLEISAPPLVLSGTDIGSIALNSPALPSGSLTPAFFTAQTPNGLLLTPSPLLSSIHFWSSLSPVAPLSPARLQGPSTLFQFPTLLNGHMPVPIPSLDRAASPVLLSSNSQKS
# Summary of the method: as §1
# [10] = biological target: T7, FEV (Homo sapiens, UniProt Q99581 1-238); details: protein: recombinant; tags: N-terminal GST; dsDNA, one strand shown
# T7 sequence: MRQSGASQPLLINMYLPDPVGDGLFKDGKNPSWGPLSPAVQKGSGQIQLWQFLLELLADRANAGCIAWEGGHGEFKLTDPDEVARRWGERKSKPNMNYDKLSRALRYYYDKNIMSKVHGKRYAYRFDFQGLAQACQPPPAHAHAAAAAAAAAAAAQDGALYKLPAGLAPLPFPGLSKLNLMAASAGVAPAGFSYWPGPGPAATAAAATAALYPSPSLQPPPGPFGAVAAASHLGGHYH
# Summary of the method: as §1
# [11] = biological target: ETV5 (Homo sapiens, UniProt P41161 1-510); details: protein: recombinant; tags: N-terminal GST; dsDNA, one strand shown
# Summary of the method: as §1
# [12] = biological target: HSF1 (Homo sapiens, UniProt Q00613 1-529); details: protein: recombinant; tags: N-terminal GST; chain copies: 3; dsDNA, one strand shown
# Summary of the method: as §1
# [13] = biological target: T8, SPIC (Homo sapiens, UniProt Q8N5J4 1-248); details: protein: recombinant; tags: N-terminal GST; dsDNA, one strand shown
# T8 sequence: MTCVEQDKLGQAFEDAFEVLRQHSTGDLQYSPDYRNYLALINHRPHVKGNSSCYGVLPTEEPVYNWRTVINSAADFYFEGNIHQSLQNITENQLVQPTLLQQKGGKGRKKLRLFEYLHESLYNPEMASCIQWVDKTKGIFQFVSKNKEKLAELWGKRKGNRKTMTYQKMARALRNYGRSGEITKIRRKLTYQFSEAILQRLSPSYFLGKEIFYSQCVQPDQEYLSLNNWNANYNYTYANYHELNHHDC
# Summary of the method: as §1
# [14] = biological target: ELF4 (Homo sapiens, UniProt Q99607 1-663); details: protein: recombinant; tags: N-terminal GST; dsDNA, one strand shown
# Summary of the method: as §1
# [15] = biological target: T9, ELK4 (Homo sapiens, UniProt P28324-2 1-405); details: protein: recombinant; tags: N-terminal GST; dsDNA, one strand shown
# T9 sequence: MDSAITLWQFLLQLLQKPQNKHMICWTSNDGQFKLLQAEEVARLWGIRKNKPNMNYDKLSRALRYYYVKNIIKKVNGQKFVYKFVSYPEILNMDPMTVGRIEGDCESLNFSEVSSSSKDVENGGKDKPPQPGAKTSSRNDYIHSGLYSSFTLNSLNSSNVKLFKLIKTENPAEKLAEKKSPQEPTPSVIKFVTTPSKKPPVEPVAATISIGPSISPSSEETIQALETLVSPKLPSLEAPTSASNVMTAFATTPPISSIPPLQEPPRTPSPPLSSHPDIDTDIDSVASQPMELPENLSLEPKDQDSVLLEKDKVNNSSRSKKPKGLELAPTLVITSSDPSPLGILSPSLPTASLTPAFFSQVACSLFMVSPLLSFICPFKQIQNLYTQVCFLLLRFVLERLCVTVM
# Summary of the method: as §1
# [16] = biological target: T10, ETV2 (Homo sapiens, UniProt O00321 1-342); details: protein: recombinant; tags: N-terminal GST; dsDNA, one strand shown
# T10 sequence: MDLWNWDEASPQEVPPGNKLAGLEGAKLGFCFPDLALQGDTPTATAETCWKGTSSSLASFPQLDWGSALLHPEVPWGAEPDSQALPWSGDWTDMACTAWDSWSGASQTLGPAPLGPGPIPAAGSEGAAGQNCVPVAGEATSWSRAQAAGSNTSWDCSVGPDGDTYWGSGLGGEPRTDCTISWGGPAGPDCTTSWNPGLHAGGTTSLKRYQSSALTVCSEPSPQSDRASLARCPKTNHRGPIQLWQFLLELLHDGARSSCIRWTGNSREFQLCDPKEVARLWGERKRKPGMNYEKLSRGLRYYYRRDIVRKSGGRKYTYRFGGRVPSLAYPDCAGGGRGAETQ
# Summary of the method: as §1
# [17] = biological target: T11, ELF3 (Homo sapiens, UniProt P78545 1-371); details: protein: recombinant; tags: N-terminal GST; dsDNA, one strand shown
# T11 sequence: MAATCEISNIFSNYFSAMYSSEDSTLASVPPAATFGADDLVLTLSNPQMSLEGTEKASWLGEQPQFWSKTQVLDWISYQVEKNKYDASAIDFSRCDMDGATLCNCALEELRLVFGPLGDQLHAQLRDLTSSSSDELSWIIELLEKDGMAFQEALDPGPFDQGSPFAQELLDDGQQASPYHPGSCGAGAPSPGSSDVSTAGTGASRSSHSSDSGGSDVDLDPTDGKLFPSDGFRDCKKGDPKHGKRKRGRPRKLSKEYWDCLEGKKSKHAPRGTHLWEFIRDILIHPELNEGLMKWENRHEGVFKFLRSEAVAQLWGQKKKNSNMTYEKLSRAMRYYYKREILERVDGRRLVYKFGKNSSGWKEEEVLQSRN
# Summary of the method: as §1
# [18] = biological target: CRX (Homo sapiens, UniProt O43186 1-299); details: protein: recombinant; tags: N-terminal GST; dsDNA, one strand shown
# Summary of the method: as §1
# [19] = biological target: ETV1 (Homo sapiens, UniProt P50549 1-477); details: protein: recombinant; tags: N-terminal GST; dsDNA, one strand shown
# Summary of the method: as §1
# ETV5, sequence (P41161 whole entry): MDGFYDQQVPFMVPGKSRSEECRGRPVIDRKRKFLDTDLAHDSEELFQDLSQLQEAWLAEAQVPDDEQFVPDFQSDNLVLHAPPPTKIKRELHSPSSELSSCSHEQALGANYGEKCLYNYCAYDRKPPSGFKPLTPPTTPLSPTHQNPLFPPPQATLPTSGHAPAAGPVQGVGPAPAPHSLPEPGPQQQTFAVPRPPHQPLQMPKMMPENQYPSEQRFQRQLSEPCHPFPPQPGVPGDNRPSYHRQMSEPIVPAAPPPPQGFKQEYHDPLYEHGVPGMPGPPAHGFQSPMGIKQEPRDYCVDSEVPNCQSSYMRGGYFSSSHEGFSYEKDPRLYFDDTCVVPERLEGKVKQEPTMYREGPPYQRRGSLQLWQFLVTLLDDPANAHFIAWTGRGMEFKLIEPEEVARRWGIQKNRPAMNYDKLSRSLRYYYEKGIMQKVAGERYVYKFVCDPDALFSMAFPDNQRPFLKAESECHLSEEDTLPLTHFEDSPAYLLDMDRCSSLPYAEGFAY
# ELF1, sequence (P32519 whole entry): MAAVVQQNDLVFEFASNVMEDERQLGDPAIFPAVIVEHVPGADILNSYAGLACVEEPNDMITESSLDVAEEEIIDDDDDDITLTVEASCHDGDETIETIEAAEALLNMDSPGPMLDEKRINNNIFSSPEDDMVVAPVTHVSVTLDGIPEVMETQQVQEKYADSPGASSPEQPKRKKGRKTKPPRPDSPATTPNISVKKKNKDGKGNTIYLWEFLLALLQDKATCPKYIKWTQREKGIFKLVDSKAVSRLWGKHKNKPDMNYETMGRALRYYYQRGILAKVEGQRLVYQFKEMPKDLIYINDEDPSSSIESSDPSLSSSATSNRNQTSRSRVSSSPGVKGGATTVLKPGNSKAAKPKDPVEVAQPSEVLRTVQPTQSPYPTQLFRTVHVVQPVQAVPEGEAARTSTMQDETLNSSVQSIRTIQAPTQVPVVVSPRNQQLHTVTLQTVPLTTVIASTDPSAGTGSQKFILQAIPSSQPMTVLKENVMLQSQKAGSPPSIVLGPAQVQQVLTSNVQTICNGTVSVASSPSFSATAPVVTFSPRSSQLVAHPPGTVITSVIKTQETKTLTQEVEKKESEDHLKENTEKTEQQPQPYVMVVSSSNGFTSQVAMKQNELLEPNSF
# CRX, sequence (O43186 whole entry): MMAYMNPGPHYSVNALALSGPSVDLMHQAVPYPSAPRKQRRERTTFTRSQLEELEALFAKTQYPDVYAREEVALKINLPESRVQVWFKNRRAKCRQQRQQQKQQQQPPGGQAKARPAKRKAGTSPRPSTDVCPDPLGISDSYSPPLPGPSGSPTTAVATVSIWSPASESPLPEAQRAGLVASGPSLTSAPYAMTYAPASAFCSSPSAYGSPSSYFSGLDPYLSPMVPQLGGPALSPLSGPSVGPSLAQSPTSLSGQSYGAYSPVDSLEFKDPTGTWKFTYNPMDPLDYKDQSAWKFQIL
# SPIB, sequence (Q01892 whole entry): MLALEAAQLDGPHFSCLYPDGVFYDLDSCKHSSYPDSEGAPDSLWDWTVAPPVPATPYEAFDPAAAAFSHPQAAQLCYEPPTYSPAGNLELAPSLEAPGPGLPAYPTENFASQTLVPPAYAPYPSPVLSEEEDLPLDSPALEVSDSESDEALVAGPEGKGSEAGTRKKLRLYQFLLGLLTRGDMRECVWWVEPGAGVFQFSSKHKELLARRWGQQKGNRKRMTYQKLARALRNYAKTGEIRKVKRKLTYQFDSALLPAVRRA
# ETV1, sequence (P50549 whole entry): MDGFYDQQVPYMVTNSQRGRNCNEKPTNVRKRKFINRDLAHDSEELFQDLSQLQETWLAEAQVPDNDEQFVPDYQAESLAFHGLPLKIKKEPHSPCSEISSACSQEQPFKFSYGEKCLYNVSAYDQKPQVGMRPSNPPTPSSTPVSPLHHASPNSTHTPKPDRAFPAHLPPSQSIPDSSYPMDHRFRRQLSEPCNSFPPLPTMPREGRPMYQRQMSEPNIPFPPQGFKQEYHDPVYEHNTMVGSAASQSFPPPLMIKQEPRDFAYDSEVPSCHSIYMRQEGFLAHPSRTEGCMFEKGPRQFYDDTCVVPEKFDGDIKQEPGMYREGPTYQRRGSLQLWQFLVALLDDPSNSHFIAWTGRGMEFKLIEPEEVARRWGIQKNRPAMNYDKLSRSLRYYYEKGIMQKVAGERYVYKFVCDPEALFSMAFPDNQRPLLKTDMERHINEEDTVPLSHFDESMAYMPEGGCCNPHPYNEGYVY
# ELF4, sequence (Q99607 whole entry): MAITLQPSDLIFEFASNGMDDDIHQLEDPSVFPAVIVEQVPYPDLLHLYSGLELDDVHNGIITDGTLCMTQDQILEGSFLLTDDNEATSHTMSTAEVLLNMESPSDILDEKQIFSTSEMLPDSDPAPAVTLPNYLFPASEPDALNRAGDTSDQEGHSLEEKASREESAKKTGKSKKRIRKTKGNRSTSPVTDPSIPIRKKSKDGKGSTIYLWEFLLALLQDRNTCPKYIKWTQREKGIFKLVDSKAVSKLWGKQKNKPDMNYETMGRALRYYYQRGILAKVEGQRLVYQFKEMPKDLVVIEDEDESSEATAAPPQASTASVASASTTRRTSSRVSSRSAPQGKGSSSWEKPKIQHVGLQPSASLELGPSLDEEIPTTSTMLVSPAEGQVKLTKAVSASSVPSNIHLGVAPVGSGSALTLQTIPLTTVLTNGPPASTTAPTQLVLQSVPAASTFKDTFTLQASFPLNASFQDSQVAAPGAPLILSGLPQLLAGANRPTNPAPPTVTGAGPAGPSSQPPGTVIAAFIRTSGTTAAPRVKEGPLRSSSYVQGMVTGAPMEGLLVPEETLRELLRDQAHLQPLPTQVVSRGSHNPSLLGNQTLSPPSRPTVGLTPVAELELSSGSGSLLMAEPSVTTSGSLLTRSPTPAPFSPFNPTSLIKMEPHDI
# HSF1, sequence (Q00613 whole entry): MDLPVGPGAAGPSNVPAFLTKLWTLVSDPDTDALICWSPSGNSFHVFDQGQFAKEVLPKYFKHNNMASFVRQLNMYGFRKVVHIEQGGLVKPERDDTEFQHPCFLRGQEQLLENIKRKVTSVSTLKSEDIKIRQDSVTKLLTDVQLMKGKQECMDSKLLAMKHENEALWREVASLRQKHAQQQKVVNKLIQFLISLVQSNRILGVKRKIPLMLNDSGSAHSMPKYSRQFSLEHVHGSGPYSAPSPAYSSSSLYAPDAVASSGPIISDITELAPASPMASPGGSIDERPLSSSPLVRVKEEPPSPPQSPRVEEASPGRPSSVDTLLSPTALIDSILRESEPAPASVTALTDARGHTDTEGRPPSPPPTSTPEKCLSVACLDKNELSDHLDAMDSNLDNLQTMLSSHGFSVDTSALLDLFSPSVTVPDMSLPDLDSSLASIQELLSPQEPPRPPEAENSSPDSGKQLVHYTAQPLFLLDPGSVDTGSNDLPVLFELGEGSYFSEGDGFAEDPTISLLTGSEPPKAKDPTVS
sequence,measurement,setting,value
TTAAAA,binding signal,[1],"1.19 fold enrichment (6-mer frequency, TF over GST control)"
same,binding signal,[2],"1.15 fold enrichment (6-mer frequency, TF over GST control)"
same,binding signal,[3],"1.19 fold enrichment (6-mer frequency, TF over GST control)"
same,binding signal,[4],"1.15 fold enrichment (6-mer frequency, TF over GST control)"
same,binding signal,[5],"1.22 fold enrichment (6-mer frequency, TF over GST control)"
same,binding signal,[6],"1.16 fold enrichment (6-mer frequency, TF over GST control)"
same,binding signal,[7],"1.33 fold enrichment (6-mer frequency, TF over GST control)"
same,binding signal,[8],"1.23 fold enrichment (6-mer frequency, TF over GST control)"
same,binding signal,[9],"1.22 fold enrichment (6-mer frequency, TF over GST control)"
same,binding signal,[10],"1.16 fold enrichment (6-mer frequency, TF over GST control)"
same,binding signal,[11],"1.14 fold enrichment (6-mer frequency, TF over GST control)"
same,binding signal,[12],"1.87 fold enrichment (6-mer frequency, TF over GST control)"
same,binding signal,[13],"1.28 fold enrichment (6-mer frequency, TF over GST control)"
same,binding signal,[14],"1.19 fold enrichment (6-mer frequency, TF over GST control)"
same,binding signal,[15],"1.27 fold enrichment (6-mer frequency, TF over GST control)"
same,binding signal,[16],"1.25 fold enrichment (6-mer frequency, TF over GST control)"
same,binding signal,[17],"1.24 fold enrichment (6-mer frequency, TF over GST control)"
same,binding signal,[18],"2.69 fold enrichment (6-mer frequency, TF over GST control)"
same,binding signal,[19],"1.22 fold enrichment (6-mer frequency, TF over GST control)"
